Assay outcomes deposited in PubChem by National Center for Advancing Translational Sciences (NCATS).
In the library only some 2.4% were active in any assay of this set; here they are far more common.
PINK1 expr mod = A Quantitative High throughput Screen to Identify Chemical Modulators of PINK1 Expression; PINK1 immunofluorescence, high-content cytometry, 24 h; Potency, µM (doses to about 76.6 µM), for the others: top-dose activation (PINK1 increase), hits mostly activators; 410,000 tested, 0.2% active; active = well fitted activation curve with a large enough effect; inconclusive = small, poorly fitted or top-dose-only effect; cell line not stated here; note: % of control where 0% means no effect; nearly all actives have a fitted effect of over 65% in size
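Measures PINK1 amount and localization on or inside mitochondria by immunofluorescence. Stable cells get compounds at 5 concentrations for 24 hours before fixation and staining; CCCP controls included.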
A549 viability = Nrf2 qHTS screen for inhibitors: counterscreen for cytotoxicity; A549 ARE-Fluc cells, CellTiter-Fluor viability, 18-24 h; Potency, µM (doses to about 46 µM), inactives show at the highest dose activity change, negative = cytotoxicity, actives largely listed as inhibitors; 390,000 tested, 0.16% active; note: % is set by controls: 0 for no effect and ±100 for the full control effect
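A549 ARE_Fluc cells in 5% FBS OPTI-MEM were exposed to compounds in concentration-response for 18-24 h at 37 deg C. Viability was read by CellTiter-Fluor fluorescence (Ex 405/Em 525) after 30 min, before the luciferase read.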
Epigenetic reg = Quantitative High-Throughput Screen for Regulators of Epigenetic Control; Potency, µM (highest dose often 53.9 µM), inactives show at the highest dose GFP activation, hits mostly activators; murine LDR cells, GFP reporter derepression, 30 h; 280,000 tested, 0.2% active; note: % of control where 0% means no effect; nearly all actives have a fitted effect of over 60% in size
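GFP-positive cell count by laser-scanning cytometry (objects 20–120 um) after 30 h, 37 C compound exposure of murine LDR cells; reporter is CMV-GFP integrated at a silenced locus, inducible by HDAC or DNMT inhibitors.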
Nrf2 activator = qHTS of Nrf2 Activators; AREc32 ARE-luciferase reporter (MCF7-derived line), luminescence, 24 h; Potency, µM (top dose mostly 46.1 µM), inactives show at the top dose activation, hits mostly activators; 410,000 tested, 0.31% active; AID 624171, 2012; note: % of control where 0% means no effect; nearly all actives have a fitted effect of over 65% in size
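ARE-driven firefly luciferase activity in AREc32 cells measured after a 24 hr compound exposure at 37 deg C, using Steady-Glo reagent and a 30 min room-temperature hold.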
Nrf2 block = Nrf2 qHTS screen for inhibitors. Potency, µM (highest dose often 46 µM), for the others: at the highest dose activity change, negative = inhibition, hits mostly inhibitors. 360,000 tested, 2.1% active. A549 ARE-Fluc reporter, luciferase luminescence, 18-24 h. AID 504444, 2011; note: % is set by controls: 0 for no effect and ±100 for the full control effect; nearly all actives have a fitted effect of over 60% in size
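Nrf2 function is reported as luminescence of an ARE-controlled luciferase in A549 cells. Compounds were tested at several concentrations, and a CellTiter-Fluor read on the same wells flagged cytotoxicity.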
An asterisk follows results filed as active; ? = inconclusive; . = not tested or not shown; [ ] = remark or other dose. Unless noted, calls come from the whole dose curve; as a rule, active = well fitted curve in the direction sought with a large enough effect; inconclusive = small, poorly fitted or top-dose-only effect, or another doubt; inactive = no such curve, though single readings can be large; an effect the other way counts as inactive or inconclusive. Potency is the fitted concentration of half-maximal effect.

SMILES | PINK1 expr mod | A549 viability | Epigenetic reg | Nrf2 activator | Nrf2 block
Cc1ccc2nc(SCC(=O)N3CCC4(CC3)CC4C(=O)Nc3ccc(F)c(F)c3)[nH]c2c1 (stereo unspecified) | -0.4% | . | . | . | .
CSc1ccc(/C=C/c2cc(=O)c3ccccc3[nH]2)cc1 | ? | 2.0% | ? | 4.2%[9.22 µM] | -15.2%
Cc1ncc(C[n+]2csc(C)c2C)c(N)n1 | 1.4% | 4.0% | 2.1% | 1.6% | 1.6%
N#Cc1ccc(-c2csc(NNC(=O)c3ccc(Br)cc3)n2)cc1 | 20.8% | ? | 0.0% | -0.7% | .
COc1ccccc1C1CN(Cc2cccc3c2OCO3)Cc2ccccc2O1 (stereo unspecified) | -0.9% | . | . | . | .
CCOc1ccc(S(=O)(=O)NC(C)(C)C)cc1-c1nc2c(C(C)(C)C)nn(C)c2c(=O)[nH]1 | -5.9%[38.3 µM] | ? | 1.6% | -1.6% | 20.6µM*
O=C(COC(=O)CCN1C(=O)/C(=C\C=C\c2ccccc2)SC1=S)Nc1cc(F)ccc1F | 0.7% | ? | 1.1% | -0.8% | 8.2µM*
O=C(NCC1Cc2cccc(-c3cncnc3)c2O1)C1CC1 (stereo unspecified) | -0.6% | . | . | . | .
Cc1cccc(N2CCN(S(=O)(=O)c3c(C(=O)N4CCC(C)CC4)c(C)n(C)c3C)CC2)c1C | 3.6% | 0.1% | -0.3% | 0.4% | .
COc1ccc(NC(=O)c2cc3c(Cl)nc4ccccc4c3s2)cc1OC | 25.8% | -28.0% | 0.0% | -0.7% | 10.3µM*
O=[N+]([O-])c1cc(Cl)c(O)c2ncccc12 | 4.6% | ? | 10.0% | 7.7% | 20.6µM*
Cc1nc([N+](=O)[O-])c(Br)n1CC(=O)c1ccccc1 | 13.7% | ? | -1.0% | ? | .
Cc1cccc(C(=O)Nc2ccc3nc(SCC(=O)N4CCCC4)sc3c2)c1 | -0.4% | -19.3% | -0.5% | 5.8% | 18.4µM*
COc1ccc(C2Nc3ccccc3C(=O)N2CCc2ccccc2)cc1COc1ccc(NC(C)=O)cc1 (stereo unspecified) | . | 4.8% | . | . | 4.5%
O=c1[nH]c2ccc(S(=O)(=O)N3CCN(S(=O)(=O)c4c(F)cccc4F)CC3)cc2[nH]c1=O | . | -10.2% | . | . | 4.0%
CCn1cc2nc(SCc3cccc(C)c3)n(CCc3ccccc3)c(=O)c2n1 | 5.1% | -2.8% | -2.3% | -1.2% | ?
O=C(CSc1nc2ccc([N+](=O)[O-])cc2[nH]1)NC1CCCCCC1 | 14.1µM* | ? | 0.0% | 2.4% | 13µM*
Cc1ccc(Cl)cc1NC(=O)/C(C#N)=C/c1c(C)n(Cc2ccccc2)c2ccccc12 | 3.2% | 2.6% | -0.8% | -0.4% | -9.9%
O=S(=O)(Nc1ccc(Cc2ccncc2)cc1)c1ccc(Cl)s1 | 1.7% | -0.4% | -0.9% | 0.0% | 18.4µM*
Cc1cc(S(=O)(=O)N(Cc2ccc(C(C)C)cc2)CC2CCCO2)ccc1-n1cnnn1 (stereo unspecified) | . | -10.4% | -5.1% | -0.6% | 23.1µM*
COc1cc(C=CC(=O)c2ccccc2)cc(OC)c1OC | -1.0% | . | . | ? | .
COc1ccccc1C(=O)NCCn1cc(SCC(=O)Nc2ccccc2F)c2ccccc21 | 2.4% | -21.1% | 3.2% | 0.3% | 23.1µM*
O=C(Nc1ccccc1)c1csc(-c2ccccc2)n1 | -0.2% | -2.5% | -0.9% | 10.0% | ?
N#C/C(=C/c1ccc(N2CCCCCC2)o1)c1ccc(F)cc1 | 21.5% | -12.6% | . | 25.5% | ?
CSc1nnc(CCNC(=O)/C=C/c2cccc(F)c2)n1-c1ccc(F)cc1 | 0.0% | . | . | . | .
SMILES | PINK1 expr mod | A549 viability | Epigenetic reg | Nrf2 activator | Nrf2 block
COc1ccc(C(=O)N2CCC3(CC2)c2ccccc2[C@@H](NC(=O)c2ccccn2)[C@@H]3OC)c(O)c1 | -1.3% | . | . | . | .
COc1ccc(CCNC(=O)C(=O)NCC2OCCN2S(=O)(=O)c2ccc3c(c2)OCCO3)cc1 (stereo unspecified) | -0.1% | -22.0% | . | 0.4% | 9.2µM*
Cc1cccnc1-c1cccc2c1OC(CNC(=O)C1CCCc3c1[nH]c1ccccc31)C2 (stereo unspecified) | 1.0% | . | . | . | .
COc1ccc(CC(=O)Nc2cccc(Cl)c2C)cc1S(=O)(=O)N1CCOCC1 | 0.2% | 7.1% | . | 0.2% | 11.6%
Cc1cccc(Nc2nc(N)c([N+](=O)[O-])c(N3CC(C)OC(C)C3)n2)c1 (stereo unspecified) | 1.2% | ? | . | -0.1% | 18.4µM*
Cc1ccc(Sc2c(C#N)c(-c3ccccc3)nn2C)cc1 | 10µM* | -27.7%[1.84 µM] | 0.8% | 0.1% | 5.8µM*
O=C(Cc1ccc(F)cc1)NCc1ccc2c(c1)CCN2C(=O)c1ccc(F)cc1 | 0.6% | -12.0% | -1.3% | 0.4% | .
O=C(Nc1cccc(Cl)c1)c1ccc(F)c(S(=O)(=O)N2CCN(c3ccccn3)CC2)c1 | 1.1% | -9.1% | 0.2% | 3.6% | 20.6µM*
Cc1ccc(CNC(=O)C(=O)NCC2OCCN2S(=O)(=O)c2ccc3c(c2)OCCO3)cc1 (stereo unspecified) | -1.1% | 7.7% | -1.9% | 0.4% | 10.3µM*
CC1(C)N=C(Nc2nc3ccccc3o2)NC2=C1C(=O)CCC2 | . | -0.5% | . | . | ?
Cc1ccc(C(C(=O)NCC2CCCO2)N(Cc2ccccc2)C(=O)c2ccc(-c3ccccc3)[nH]2)o1 (stereo unspecified) | 1.4% | ? | 0.0% | 0.2% | ?
CC1CCN(S(=O)(=O)c2ccc3c(ccc(=O)n3CC(=O)Nc3cccc(F)c3)c2)CC1 | -1.5% | 9.5% | 5.6% | -0.3% | .
COc1cc2c(cc1OC)CN(C(=O)c1ccc([N+](=O)[O-])o1)CC2 | 3.1% | ? | 0.8% | 12.6µM* | 1.2%
COc1cc(/C=N/n2cnnc2)ccc1OS(=O)(=O)c1ccccc1[N+](=O)[O-] | 2.2% | 3.3% | -0.9% | 12.6µM* | 2.5%
CC1CCCCN1c1nnc(NC(=O)Nc2ccccc2F)s1 (stereo unspecified) | -1.3% | -24.7% | -2.0% | -0.7% | 20.6µM*
COCC(=O)Nc1ncc(S(=O)(=O)c2ccc([N+](=O)[O-])cc2)s1 | -0.1% | 3.0% | 1.1% | 6.3% | ?
COC(=O)c1ccc(Cn2ncc3c4sc(C)cc4n(C)c3c2=O)cc1 | . | 4.0% | . | . | 10.1%
O=C(COc1ccc(C(=O)c2ccc(F)cc2)cc1)Nc1cccc(S(=O)(=O)N2CCOCC2)c1 | -4.7% | -12.5% | . | 4.9% | 23.1µM*
COCCn1c(=S)[nH]c2cc(C(=O)N3CCN(Cc4ccc5c(c4)OCO5)CC3)ccc2c1=O | -2.4%[38.3 µM] | -25.6% | 0.2% | 0.3% | ?
CC1CCN(S(=O)(=O)c2ccc3c(ccc(=O)n3CC(=O)NCc3ccccc3Cl)c2)CC1 | -4.3% | 10.6% | 1.4% | 1.4% | .
COc1ccc2cc3cc(C(=O)Nc4ccccc4N4CCN(C)CC4)oc3nc2c1 | 1.6% | -7.5% | -2.0% | 3.9% | -16.6%
CCCOc1ccc(/C=C/C(=O)Nc2ccc([N+](=O)[O-])cc2)cc1 | ? | -19.8% | 0.3% | 2.9% | 23.1µM*
Cc1cc2c(c(-c3nc4ccccc4s3)c1)OC(CNC(=O)c1occc1C)C2 (stereo unspecified) | 0.5% | . | . | . | .
